# HT1080-NT tox = kills 2HG-producing HT-1080-NT fibrosarcoma cells; HT-1080-NT fibrosarcoma viability, CellTiter-Glo ATP luminescence, 48 h; Potency, µM (top dose mostly 46.1 µM), inactives show at the highest dose activity, negative = less viability, hits mostly cytotoxic; actives 1.6% (n = 360,000);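 further: NT is the 2HG producing partner of a matched IDH1 knockdown line; 0% = DMSO-treated cells and -100% = media-only wells without cells; nearly all actives have a fitted effect of over 55% in size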
#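 Fibrosarcoma NT cells, 750 per well in 5% FBS RPMI, were exposed to compound for 48 hours. Viability: CellTiter-Glo luminescence.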
# SW480 rerep = induces DNA re-replication in SW480 colon adenocarcinoma cells | SW480 DNA re-replication, Hoechst DNA content imaging, 48 h | Potency, µM (series often up to 46.1 µM), without a hit: at the highest dose re-replication activation, most hits filed as activators | actives 1.8% (n = 340,000) | AID 624297; further: % of control where 0% means no effect; nearly all actives have a fitted effect of over 55% in size
#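 Image-based DNA-content assay: after two days of treatment, nuclei were labelled with the DNA dye Hoechst and imaged, and hits were compounds raising the count of nuclei showing high fluorescence intensity.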
# HT1080 IDH1KD tx = toxicity to HT-1080 IDH1 knockdown cells (counter line) | HT-1080 IDH1 knockdown viability, ATP luminescence, 48 h | Potency, µM (highest dose often 46.1 µM), for inactives: at the top dose activity, negative = toxicity, actives largely listed as cytotoxic | actives 2% (n = 360,000) | AID 686971;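 further: 0% = DMSO wells and -100% = cell-free medium wells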
#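 Assay cells: HT-1080 with IDH1 knockdown, 750 per well, RPMI/5% FBS. Exposure: 48 h at 37 °C following 2 h pre-incubation. Read: CellTiter-Glo luminescence; fitted concentration-response, curve class assigned.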
# MCF10A rereplic = DNA re-replication induction in MCF 10a cells; MCF 10A DNA re-replication, Hoechst nuclear intensity, 48 h; Potency, µM (doses to about 46.1 µM), for the others: at the highest dose activity, positive = re-replication, actives largely listed as activators; actives 2.9% (n = 350,000); further: % of control where 0% means no effect; nearly all actives have a fitted effect of over 50% in size
# KB-V1 cytotox = kills drug-selected multidrug resistant KB-V1 cells; actives 3.4% (n = 400,000); Potency, µM (doses to about 46.1 µM), most hits filed as cytotoxic; AID 1347076; KB-V1 MDR cells viability, CellTiter-Glo, 72 h; further: on the % scale 0 is the no-effect control and ±100 the full control effect; nearly all actives have a fitted effect of over 60% in size
#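 Readout: CellTiter-Glo luminescence, 10 min after addition. Cells: KB-V1 MDR subline, 72 h at 37 degrees C with compound. Analysis: corrected, normalized data fitted to concentration-effect curves.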
# KB-3-1 cytotox = KB-3-1 parental cell cytotoxicity; KB-3-1 viability, CellTiter-Glo ATP luminescence, 72 h; Potency, µM (highest dose often 46.1 µM), most hits filed as cytotoxic; actives 1.4% (n = 400,000); further: on the % scale 0 is the no-effect control and ±100 the full control effect; nearly all actives have a fitted effect of over 60% in size
#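 Luminescent ATP read-out (CellTiter-Glo) measures survival of drug-naive KB-3-1 cells after 72 h compound exposure at 37 °C. Titration series was screened from lowest to highest concentration, with DMSO vehicle plates as background controls.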
# * = called active by the depositor; i = inactive; ? = inconclusive; · = no result shown; [ ] = remark or other dose. Compounds with a hit are over-represented: about 7.9% of the library has one in this group of screens. The call rests on the fitted dose curve; in most records, active means well fitted curve in the direction sought with a large enough effect; inconclusive means small, poorly fitted or top-dose-only effect, or another doubt; inactive means no such curve, though single readings can be large; an effect the other way counts as inactive or inconclusive. Potency means the concentration at half of the fitted maximal effect.
SMILES,HT1080-NT tox,SW480 rerep,HT1080 IDH1KD tx,MCF10A rereplic,KB-V1 cytotox,KB-3-1 cytotox
COc1cccc(C(=O)Nc2ccccc2-c2nnc(-c3ccc(C(C)(C)C)cc3)o2)c1,·,·,·,·,?,i
Cc1ccc(-c2ccc(C3C(C#N)=C(N)Oc4n[nH]c(C)c43)o2)cc1 (centres undefined),-20.5%,?,-14.5%,23.1µM*,25.9µM*,i
O=C(N/N=C/c1ccc2c(c1)OCO2)c1ccc2c(c1)OCCO2,?,?,23.1µM*,?,i,16.4µM*
COc1cc(OC)cc(-c2c(-c3cccs3)c3cc(-c4ccc(OC)c(F)c4)ccc3n2C)c1,-0.8%,?,-3.6%,5.8%,i,i
CCOc1ccc(N(C)S(=O)(=O)c2cc(-c3cc(C)no3)ccc2C)cc1,-14.9%,20.6µM*,?,?,?,?
CCOC(=O)N/N=C/c1c(C)c(C(=O)c2ccc(F)cc2)n2ccccc12,17.6%,-3.8%,17.3%,-2.1%,i,i
Cc1cc(=O)[nH]c(SCC(=O)c2ccc(C(C)C)cc2)n1,-1.0%,-0.7%,-9.4%,1.2%,i,i
COc1ccc(S(=O)(=O)N(CC(=O)Nc2ccc(OC)cc2OC)c2ccc(Cl)cc2)cc1,·,·,·,·,?,i
Cn1c(=O)cc(OCCCC(=O)Nc2cccc(Cl)c2)c2ccccc21,3.7%,·,6.1%,·,?,i
O=C(NCC(c1cccnc1)N1CCc2ccccc21)c1cccc(F)c1 (centres undefined),·,·,·,·,i,i
COc1ccc(-c2c3c(=O)n(C)c(=O)n(C)c3cn2Cc2ccccn2)cc1,0.6%,?,2.6%,18.4µM*,i,i
COC(=O)c1cccc(NS(=O)(=O)c2ccc(OC)cc2)c1C,11.6µM*,?,-22.6%[9.24 µM],5.8µM*,9.2µM*,8.2µM*
Cc1ccc(NC(=O)Cn2c(=O)n(Cc3ccc(F)cc3)c(=O)c3cccnc32)cc1C,·,·,·,·,i,i
Cc1ccc(-n2nc(C(=O)N3CCN(c4ccc(F)cc4)CC3)c(=O)n(C)c2=O)cc1,·,·,·,·,i,i
COc1ccccc1NC(=O)CN1CCN(CC(=O)Nc2ccc(Cl)c(C(F)(F)F)c2)CC1,?,0.9%,23.1µM*,?,?,?
CCOC(=O)c1sc(Nc2nc(C)cc(C)n2)nc1C,-4.7%,?,0.9%,?,9.2µM*,?
Cc1ccc(S(=O)(=O)Oc2ccccc2/C=N/Nc2ccc(C(=O)O)cc2)cc1,-20.4%,?,-24.0%,18.4µM*,?,i
CN(C)CCN1C(=O)c2oc3ccc(Cl)cc3c(=O)c2C1c1cccc(Br)c1 (centres undefined),6.1%,-5.3%,-0.5%,-1.3%,i,i
Cc1ccccc1OCCC(=O)Nc1ccccc1C(=O)N1CCCCC1,8.7%,-9.4%,1.0%,6.3%,8.2µM*,i
COc1ccc(C2CC(O)(c3ccccc3)Oc3c(C)ccc(C)c32)cc1 (centres undefined),-29.8%,?,-15.3%,?,?,?
Cc1ccc(NC(=O)CSc2ncnc3c2sc2ccccc23)cc1C,·,·,·,·,i,i
CCc1ccc2[nH]c(=O)c(CN(CCN(CC)CC)C(=O)NC3CCCCC3)cc2c1,16.4µM*,14.3%,?,?,i,?
CCC(C)NC(=O)c1sc2nc(C)c(C(=O)Nc3ccc(C)cc3C)c(-c3ccc(NC(C)=O)cc3)c2c1N (centres undefined),·,·,·,·,i,i
CC(=O)N1CCC2(CC1)NC(=O)N(c1ccccc1)N2,5.17µM*,8.2%,4.11µM*,6.9%,i,i
CSc1nc(N2CCOCC2)nc2ccc(C)cc12,13.7%,?,6.3%,20.6µM*,i,i
SMILES,HT1080-NT tox,SW480 rerep,HT1080 IDH1KD tx,MCF10A rereplic,KB-V1 cytotox,KB-3-1 cytotox
O=C(c1cccc(Cl)c1)c1nn(-c2ccccc2)c(=O)cc1C(F)(F)F,?,-5.0%,?,-6.3%,23.1µM*,?
CC(CN(C)C)CN1c2ccccc2Sc2ccc(C(F)(F)F)cc21 (centres undefined),·,?,·,11.2%,·,·
O=C(CN(c1ccc(Br)cc1)S(=O)(=O)c1ccc(Cl)c([N+](=O)[O-])c1)NCC1CCCO1 (centres undefined),?,?,?,16.4µM*,?,i
Cc1nc([N+](=O)[O-])c(Sc2nc3ccc([N+](=O)[O-])cc3[nH]2)n1Cc1ccccc1,-13.7%,?,-9.5%,18.4µM*,i,i
CCC(=O)NC(c1ccc(OC)cc1)c1cc(Cl)c2cccnc2c1O (centres undefined),-25.8%,0.517µM*,?,11.5%,i,?
O=C1NC[C@H](CCCCN2C[C@H](Cc3ccc(O)cc3)N(CCC3CCCCC3)C(=O)C2=O)N(CCc2ccc(O)cc2)C1=O,11.6%,·,?,·,i,i
O=C(COc1cccc(Cl)c1)N/N=C\c1cc2ccccc2nc1Cl,6.8%,-0.1%,4.1%,?,?,i
COc1ccc(CNCCC(c2ccc(OC(C)C)cc2)c2ccccc2OC)cc1 (centres undefined),?,?,?,?,20.6µM*,?
O=C(Cc1ccc(Cl)cc1)NCCS(=O)(=O)N1CCN(c2ccccc2F)CC1,?,?,?,18.4µM*,7.31µM*,13µM*
Cc1ccc2occ(CC(=O)N(Cc3ccccc3Cl)C3CCS(=O)(=O)C3)c2c1 (centres undefined),·,·,·,·,i,i
COc1ccccc1N1C(N)=NC(N)=NC1(C)C,0.7%,-4.6%,-6.8%,-2.2%,i,i
O=C(CN1CCN(c2nc(-c3ccc(Cl)cc3)cs2)CC1)NCc1ccco1,-21.0%,11.0%,-2.3%,9.2µM*,i,i
Cc1cnc(=O)[nH]c1SCC(=O)c1ccc(F)cc1,-28.1%,73.5%,-14.2%,18.4µM*,i,i

# Compound activity deposited in PubChem BioAssay by National Center for Advancing Translational Sciences (NCATS).
